# Results from ChEMBL document CHEMBL3988442, “University of Dundee, Small-Polar-MMV Screening Library” (2021).
# About 13,000 (27%) of roughly 48,000 compounds showed an effect of 50% or more. The list shows a part of the results.
# Tested on: Wolbachia pipientis
# Assay: Anti-Wolbachia Cell-Based Screen
# Type: functional
# Parameters: scale not given: in the data most compounds retested in dose-response had high values
# Details: 5 µM
row,Compound,Percent Effect [%]
1,Cc1ncc(C(=O)NC2CCN(CCOc3ccc(Br)cc3)CC2)s1,-10.45
2,CC(C)CC(C)NC1CCN(c2cccc(-c3cscn3)c2)CC1 (centres undefined),-3.86
3,Cc1noc(C)c1CN(C)CC1CCCN1c1cccnn1 (centres undefined),-0.05919
4,CN1C[C@H]2CN(C(=O)c3ccc4c(c3)OCO4)CCN2C1=O,3.165
5,Cc1cccc(CN2CCC3(CCCN(C(=O)N(C)C)C3)C2=O)n1.O=C(O)C(F)(F)F (centres undefined),-4.614
6,CCC(C)(NCc1nc(C)c(C)o1)c1nccs1 (centres undefined),-14.02
7,CCc1ccc(CN2CCC3(CC2)NC(=O)CC3c2ccncc2)o1.O=C(O)C(F)(F)F.O=C(O)C(F)(F)F (centres undefined),-16.11
8,Cc1nnc2n1CCN(C(=O)c1cnc3c(cnn3C(C)C)c1)C2,-12.78
9,CCC[C@@H]1CN(Cc2cc3c(cc2OC)OCCO3)C[C@H]1C(=O)O,-0.5486
10,Cc1cnn(CC2CCCN2C(=O)c2sccc2C#N)c1 (centres undefined),-6.888
11,CCc1n[nH]c(C(=O)NCCn2ccc(C)n2)c1C,161.5
12,COCCN1CC[C@@H]2OC[C@H](C(=O)N(C)Cc3ccccn3)C[C@@H]2C1,115.4
13,Cc1noc(C)c1CCC(=O)N(C)C(C)c1cccs1 (centres undefined),-6.492
14,CC(C)CN1C(=O)CO[C@@H]2CN(C(=O)NC(C)C)C[C@H]21,-9.204
15,CCc1nc(C2CCCN2Cc2nccn2Cc2ccccc2)no1 (centres undefined),3.12
16,CN(CCN1CCCCC1)C(=O)c1cc(CN2CCOCC2)on1,7.335
17,O=C(NCCc1ccc(Cl)cc1)c1coc(CN2CCOCC2)c1,-3.788
18,Cc1cn2nc(N3CCCC3Cn3cncn3)sc2n1 (centres undefined),1.731
19,Cc1cc(C(F)(F)F)cc(=O)n1CCn1cc(Cl)cn1,-6.58
20,CCn1cnnc1CNC(=O)NC(C)C(C)C (centres undefined),-4.455
21,Cc1cnc(C)c(N2CCC3(CCCN(C4CCOCC4)C3=O)C2)n1 (centres undefined),106.2
22,CCN(CC)C(=O)c1ccc(CNc2cncc(-n3cccn3)n2)cc1,118.2
23,COCCN1CCN(Cc2ccc(OCc3nccn3C)cc2)CC1,100.2
24,CC(C(=O)N1CCN(c2ncccn2)CC1)n1cncn1 (centres undefined),114.6
25,CC(=O)N1CCCCC1c1cc(CO)[nH]n1 (centres undefined),-3.311
26,COCCN(Cc1ccccn1)C(=O)C1CCCCCN1C (centres undefined),-8.345
27,Cc1cc(N(C)CCCn2cccn2)nc(-c2cccnc2)n1,95.65
28,COCC1CC2(CCN(C(=O)c3cccc(C)c3)CC2)CO1 (centres undefined),-11.23
29,O=C(COCc1ccccc1)N1CCN(c2ccc(Cl)cn2)CC1,1.398
